According to PubChem BioAssay AID598 (SRMLSC, 2007):
Screen size: about 85,000 compounds; about 5,100 (6%) were called active. Only a selection was taken, and actives are over-represented in it overall. Unmarked numbers belong to inactive results.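 How the source made its calls: active means viability at or below 40%; inactive means viability above 40%.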

assay: H69AR cell viability reduction – human, 86K library, primary screen (AID 598); conditions: H69AR lung tumor viability, ATP luminescence, 72 h; at 10 µM; hits give low values;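 further: multidrug resistant small cell line overexpressing MRP-1 efflux transporter; 100% = mean luminescence of untreated control wells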

Q: With `CSc1nc(-c2ccco2)nn1C(=O)CCc1ccccc1` as the compound, how does the viability read?
A: 94.3%

Q: For `O=C(OCc1nnc(-c2ccccc2)o1)c1ccc2c(c1)C(=O)N(CCc1ccccc1)C2=O`, which viability is on record?
A: 33.8% (active)

Q: For `O=C(O)c1ccc(COCC(F)(F)F)cc1`, which viability is on record?
A: 98.2%

Q: For `Cn1c(Cc2cccc3ccccc23)nnc1SCC(=O)N1CCN(c2cccc(Cl)c2)CC1`, which viability is on record?
A: 38.5% (active)

Q: Which viability does the source give for `Oc1ccc(-c2onc3ccc(Cl)cc23)cc1` here?
A: 98.2%

Q: Which viability does the source give for `Cc1ccc(SC(=O)COc2ccc(C)c(C)c2)cc1` here?
A: 16.4% (active)

Q: With `CCCCCCNCCn1cnc2c(N)ncnc21` as the compound, how does the viability read?
A: 105%

Q: For `CCC(C)NC(=O)C1CCCN(C(=O)NC2CCCCC2)C1` (stereo unspecified), which viability is on record?
A: 94.6%

Q: For `COc1ccc(-c2ccc(-c3noc(-c4ccncc4)n3)c(OC)n2)cc1`, which viability is on record?
A: 93.4%

Q: Which viability does the source give for `C=CCO/N=C(\C)c1c(O)c(C)c(-c2ccccc2)n(-c2ccccc2)c1=O` here?
A: 96.7%

Q: Which viability does the source give for `CCOc1cccc(NC(=O)Cn2nc(-c3ccc4c(c3)OCCO4)ccc2=O)c1` here?
A: 69.3%

Q: For `CCCCCc1ccc(-c2ccc(C(=O)O)cc2)nc1`, which viability is on record?
A: 35.7% (active)

Q: For `O=C(CSc1nc2cccnc2n1Cc1ccccc1)N1CCc2ccccc21`, which viability is on record?
A: 70.1%

Q: With `c1ccc(-n2nc3ccccc3n2)cc1` as the compound, how does the viability read?
A: 96%

Q: With `CS(=O)(=O)Nc1ccc(C(=O)N2CCCC2)cc1` as the compound, how does the viability read?
A: 89.1%

Q: With `CCOc1cc(NC(=O)c2ccco2)c(OCC)cc1NC(=O)COc1ccccc1` as the compound, how does the viability read?
A: 91.9%

Q: For `Cc1cc(C(=O)Nc2ccccc2N2CCOCC2)c2ccccc2n1`, which viability is on record?
A: 67.9%

Q: With `Cc1ccc2nc(SC(C)C(=O)NCc3ccco3)[nH]c2c1` (stereo unspecified) as the compound, how does the viability read?
A: 85.7%

Q: With `O=S(=O)(NN=C1CCCCCCC1)c1ccc(Br)cc1` as the compound, how does the viability read?
A: 88.9%

Q: With `Cc1noc(C)c1S(=O)(=O)N(CC(=O)Nc1ccc2c(c1)OCCO2)c1ccc(C(C)C)cc1` as the compound, how does the viability read?
A: 56.8%

Q: For `COc1ccc(N2CCN(Cc3cc(=O)oc4ccc5ccccc5c34)CC2)cc1`, which viability is on record?
A: 71.9%

Q: For `CCOC(=O)N1CCN(C(=O)COc2ccc(Br)cc2)CC1`, which viability is on record?
A: 104%

Q: For `CCCCCCc1cc2cc(-c3nnc(-c4cccc(OC)c4)o3)c(=O)oc2cc1O`, which viability is on record?
A: 2.32% (active)

Q: For `CCCCNC(=O)C1(c2ccc(OC)cc2)CCOCC1`, which viability is on record?
A: 93.8%

Q: With `CC(C)NC(=O)CSc1nnc(COc2ccccc2Cl)o1` as the compound, how does the viability read?
A: 106%

Q: Which viability does the source give for `O=C(CSC1=Nc2ccccc2C2=NC(CC(=O)NCc3ccco3)C(=O)N12)NCc1ccco1` (stereo unspecified) here?
A: 85.9%

Q: For `Cc1ccnc(-n2sc3ccccc3c2=O)n1`, which viability is on record?
A: 1.54% (active)

Q: Which viability does the source give for `COCCn1c(SCc2nnc(-c3ccc(OC)c(OC)c3)o2)nc2sc3c(c2c1=O)CCC3` here?
A: 51.5%

Q: For `Cc1cc(C(F)F)n2nc(C(=O)Nc3ccc(S(=O)(=O)NC45CC6CC(CC(C6)C4)C5)cc3)nc2n1`, which viability is on record?
A: 115%

Q: For `CCOC(=O)Cn1c(N)c(C(=O)OC)sc1=S`, which viability is on record?
A: 105%

Q: With `C/C=C/C(=O)OCC(=O)Nc1ccc(F)cc1Cl` as the compound, how does the viability read?
A: 98.4%

Q: Which viability does the source give for `c1nnc2c3c4c(sc3ncn12)CCC4` here?
A: 39% (active)

Q: For `CCN(c1ccccc1)S(=O)(=O)c1ccc(N)cc1`, which viability is on record?
A: 89.9%

Q: Which viability does the source give for `Cc1cccc(Nc2ccccc2C(=O)NCc2ccco2)c1C` here?
A: 15.7% (active)

Q: With `COc1ccc(-c2nc3ccccc3n2CCC(C)C)cc1OC` as the compound, how does the viability read?
A: 28.8% (active)

Q: With `CCN(CC(=O)NC1CCS(=O)(=O)C1)c1nc(-c2cccnc2)nc2ccccc12` (stereo unspecified) as the compound, how does the viability read?
A: 89.7%

Q: Which viability does the source give for `CC(C)N1C(=S)SC(C)(C)C1n1oc(=O)n(-c2ccc(Cl)c(Cl)c2)c1=O` (stereo unspecified) here?
A: 97.1%

Q: Which viability does the source give for `CCOC(=O)c1c(N=CN(C)C)c(C#N)c2n1CCCC2` here?
A: 90.8%

Q: For `CCN(CC)C(=O)CSc1ncnc2c1cnn2-c1ccccc1`, which viability is on record?
A: 86.5%

Q: Which viability does the source give for `Cc1[nH][nH]c(=O)c1C(c1ccc(-c2ccc(Cl)cc2)o1)c1c(C)[nH][nH]c1=O` here?
A: 1.92% (active)

Q: With `O=C(Nc1cccc(F)c1)c1ccc(S(=O)(=O)N2CCCC2)cc1` as the compound, how does the viability read?
A: 84.8%

Q: With `COC(=O)C1=C(C(=O)c2ccc(C)cc2)C(c2ccccc2)n2nnnc2N1` (stereo unspecified) as the compound, how does the viability read?
A: 93.9%

Q: Which viability does the source give for `CCOc1cccc(-n2nnnc2-c2ccc(OC)cc2)c1` here?
A: 15.2% (active)

Q: Which viability does the source give for `COc1ccc(NC(=O)C2C3C=CC(C3)C2C(=O)NCc2ccccn2)c(OC)c1` (stereo unspecified) here?
A: 93.1%

Q: Which viability does the source give for `c1ccc(Nc2nc(-c3ccncc3)cs2)nc1` here?
A: 86.7%

Q: With `O=C(OCc1ccccc1F)c1ccc2c(c1)OCCO2` as the compound, how does the viability read?
A: 91.2%

Q: With `Cc1cc(C)c2nc(N3CCCC3)c(C#N)cc2c1` as the compound, how does the viability read?
A: 91.6%

Q: Which viability does the source give for `CCCCNC(=O)C1CCCN(S(=O)(=O)c2ccc(S(=O)(=O)NCC(C)C)cc2)C1` (stereo unspecified) here?
A: 90.8%

Q: With `Cc1cccc2cc(C#N)c(N3CCCC3)nc12` as the compound, how does the viability read?
A: 100%

Q: Which viability does the source give for `CCCNC(=O)N1CCN(C(=O)NCCC)CC1` here?
A: 104%

Q: Which viability does the source give for `CC1Cc2ccccc2N1C(=O)CSc1nnc(-c2ccc(S(=O)(=O)N3CCCCC3)cc2)o1` (stereo unspecified) here?
A: 29.4% (active)

Q: For `COc1ccccc1-n1nnnc1S(=O)(=O)Cc1ccc(Cl)cc1`, which viability is on record?
A: 1.36% (active)

Q: For `C=CCN(C(=O)Cn1ncc2c1-c1cc(C)ccc1OC2)c1ccccc1`, which viability is on record?
A: 84.9%

Q: Which viability does the source give for `NC1=NC(=O)C2(COC(c3ccccc3Cl)OC2)S1` (stereo unspecified) here?
A: 92.6%

Q: Which viability does the source give for `Cc1ccc(S(=O)(=O)Oc2ccc(/C=N/NC(=O)c3c(Cl)cnn3C)cc2)cc1` here?
A: 79.2%

Q: For `COC(=O)CNC(=O)c1ccccc1F`, which viability is on record?
A: 85.2%

Q: With `CN(C)S(=O)(=O)c1ccc(N2CCCC2)c(C(=O)NCc2ccccc2)c1` as the compound, how does the viability read?
A: 83.6%

Q: With `COc1ccccc1N1CC(O)=C(c2nc3ccccc3s2)C1=N` as the compound, how does the viability read?
A: 31.6% (active)

Q: Which viability does the source give for `Cc1c(C=O)c2ccccn2c1C(=O)c1ccncc1` here?
A: 87.6%

Q: With `COc1ccc(-n2ncc3c(N4CCc5ccccc54)ncnc32)cc1` as the compound, how does the viability read?
A: 43.4%

Q: Which viability does the source give for `CCOc1ccc(S(=O)(=O)NCC2CCCO2)cc1` (stereo unspecified) here?
A: 97%

Q: For `CC1(C)CC(=O)C=C(N2CCCC2)C1`, which viability is on record?
A: 95.2%

Q: Which viability does the source give for `Cc1nc2ccccc2n1C(=O)N1CCOCC1` here?
A: 82.5%

Q: For `CCc1ccc(NC(=O)CN2C(=O)CSC2=O)cc1`, which viability is on record?
A: 93%

Q: With `COCCn1c(-c2ccc(OC)c(OC)c2)nc2ccccc21` as the compound, how does the viability read?
A: 92.7%

Q: For `CC(=O)C1=C(C)NC(C)=C(C(C)=O)C1c1cn(-c2ccccc2)nc1-c1cccs1`, which viability is on record?
A: 93.4%

Q: For `CN(C)S(=O)(=O)c1ccc(NC(=O)COC(=O)c2n[nH]c3ccccc23)cc1`, which viability is on record?
A: 78.6%

Q: Which viability does the source give for `Cn1c(SCC(=O)N2CCCc3ccccc32)nc2ccccc2c1=O` here?
A: 62.9%

Q: With `COc1ccc(CNc2ccc3c(c2)CCC3)cc1OC` as the compound, how does the viability read?
A: 104%

Q: Which viability does the source give for `O=C(CC(O)(C(F)(F)F)C(F)(F)F)Nc1ccc(Cl)c(Cl)c1` here?
A: 1.49% (active)

Q: With `CC(=O)c1cccc(NC(=O)N2CCCC2C(=O)NCCc2ccccc2)c1` (stereo unspecified) as the compound, how does the viability read?
A: 91.7%

Q: For `Cc1cccc(NC(=O)CSc2nnc(NC(=O)CN3CCOCC3)s2)c1`, which viability is on record?
A: 79.3%

Q: Which viability does the source give for `COC(=O)CSc1nc2c(c(C3CC=CCC3)c1C#N)CCC2` (stereo unspecified) here?
A: 65.3%

Q: For `O=C(Nc1ccon1)c1sc2ccccc2c1Cl`, which viability is on record?
A: 88.1%

Q: For `CCOC(=O)c1c(NC(=O)CSc2nnc(CNc3ccc(C)cc3C)o2)sc(C)c1C`, which viability is on record?
A: 92.8%

Q: For `COCCn1c(=S)[nH]c2cc(C(=O)NCCc3ccc(OC)c(OC)c3)ccc2c1=O`, which viability is on record?
A: 78.1%

Q: For `COc1ccc(-c2nc(-c3ccccc3)no2)c(OC)c1`, which viability is on record?
A: 69.4%

Q: For `Cc1ccoc1C(=O)Nc1cccc(Oc2ccccc2)c1`, which viability is on record?
A: 112%

Q: For `Cn1c(=O)c2c(nc(N3CCCCCC3)n2CC(O)COc2ccc(Cl)cc2)n(C)c1=O` (stereo unspecified), which viability is on record?
A: 28.2% (active)

Q: Which viability does the source give for `CCn1nnnc1SCC(=O)c1ccc(C)cc1C` here?
A: 101%

Q: With `C=CCn1c(SCCOc2ccc(OC)cc2)nnc1C(NC(=O)c1ccc(OC)cc1)C(C)C` (stereo unspecified) as the compound, how does the viability read?
A: 64%

Q: Which viability does the source give for `Cc1ccc(CN2CCN(/N=C/c3ccco3)CC2)c(C)c1` here?
A: 106%

Q: For `Cc1cc(C)c2cc(CN(Cc3nnnn3Cc3ccc(F)cc3)C3CCCC3)c(=O)[nH]c2c1`, which viability is on record?
A: 64.6%

Q: With `Cc1cc(N2CCN(S(=O)(=O)c3ccc(C)c(C)c3)CC2)c2ccccc2n1` as the compound, how does the viability read?
A: 66.8%

Q: With `Fc1ccc(N2CCN(Cc3cnc(Oc4ccc(Br)cc4)s3)CC2)cc1` as the compound, how does the viability read?
A: 90.4%

Q: With `O=C1Nc2c(Br)cc(Br)cc2C1(O)N1CCOCC1` (stereo unspecified) as the compound, how does the viability read?
A: 31.2% (active)

Q: For `Cn1c(=O)c(=O)n(C)c2cc(S(=O)(=O)NCCc3ccccc3)ccc21`, which viability is on record?
A: 94.1%

Q: For `CCOC(=O)CN1C(=O)C(O)(CC(=O)c2ccccn2)c2ccccc21` (stereo unspecified), which viability is on record?
A: 46.4%

Q: With `O=C(CSCc1ccccc1)N1CCc2ccccc21` as the compound, how does the viability read?
A: 84.8%

Q: With `COc1cccc(NC(=O)CN(C)S(=O)(=O)c2ccc(C)cc2)c1` as the compound, how does the viability read?
A: 89.9%

Q: With `COc1ccc(C(=O)c2oc3ccc(Br)cc3c2NC(C)=O)cc1` as the compound, how does the viability read?
A: 37.9% (active)

Q: For `O=C(Nc1ccc(-c2nnc(-c3ccccc3)o2)cc1)c1ccc(Br)o1`, which viability is on record?
A: 39.8% (active)

Q: With `COC(CNC(=O)Cn1ncc2ccsc2c1=O)OC` as the compound, how does the viability read?
A: 101%

Q: Which viability does the source give for `CCOc1ccccc1NC(=O)Nc1cc(OC)ccc1OC` here?
A: 93.8%

Q: For `O=C1N=C(N2CCCC2)S/C1=C\c1cccc(Br)c1`, which viability is on record?
A: 36.9% (active)

Q: For `CCCn1c(C)cc(C(=O)COC(=O)c2c(C)nn(-c3ccccc3)c2C)c1C`, which viability is on record?
A: 100%
